Inhibition data for 63 compounds are collected here from ChEMBL document CHEMBL4808148, “HDAC6 screening dataset using tau-based substrate in an enzymatic assay yields selective inhibitors and activators” (2021).

The structures appear in SMILES notation. The campaign covered roughly 5,600 compounds. About 390 (7%) showed an effect of 50% or more. What follows is part of a selection rich in strong results, with near analogues and random picks from the rest.

For the test, the target named is T1, Protein deacetylase HDAC6 (Homo sapiens) (UniProt Q9UBN7).
T1 sequence (whole entry): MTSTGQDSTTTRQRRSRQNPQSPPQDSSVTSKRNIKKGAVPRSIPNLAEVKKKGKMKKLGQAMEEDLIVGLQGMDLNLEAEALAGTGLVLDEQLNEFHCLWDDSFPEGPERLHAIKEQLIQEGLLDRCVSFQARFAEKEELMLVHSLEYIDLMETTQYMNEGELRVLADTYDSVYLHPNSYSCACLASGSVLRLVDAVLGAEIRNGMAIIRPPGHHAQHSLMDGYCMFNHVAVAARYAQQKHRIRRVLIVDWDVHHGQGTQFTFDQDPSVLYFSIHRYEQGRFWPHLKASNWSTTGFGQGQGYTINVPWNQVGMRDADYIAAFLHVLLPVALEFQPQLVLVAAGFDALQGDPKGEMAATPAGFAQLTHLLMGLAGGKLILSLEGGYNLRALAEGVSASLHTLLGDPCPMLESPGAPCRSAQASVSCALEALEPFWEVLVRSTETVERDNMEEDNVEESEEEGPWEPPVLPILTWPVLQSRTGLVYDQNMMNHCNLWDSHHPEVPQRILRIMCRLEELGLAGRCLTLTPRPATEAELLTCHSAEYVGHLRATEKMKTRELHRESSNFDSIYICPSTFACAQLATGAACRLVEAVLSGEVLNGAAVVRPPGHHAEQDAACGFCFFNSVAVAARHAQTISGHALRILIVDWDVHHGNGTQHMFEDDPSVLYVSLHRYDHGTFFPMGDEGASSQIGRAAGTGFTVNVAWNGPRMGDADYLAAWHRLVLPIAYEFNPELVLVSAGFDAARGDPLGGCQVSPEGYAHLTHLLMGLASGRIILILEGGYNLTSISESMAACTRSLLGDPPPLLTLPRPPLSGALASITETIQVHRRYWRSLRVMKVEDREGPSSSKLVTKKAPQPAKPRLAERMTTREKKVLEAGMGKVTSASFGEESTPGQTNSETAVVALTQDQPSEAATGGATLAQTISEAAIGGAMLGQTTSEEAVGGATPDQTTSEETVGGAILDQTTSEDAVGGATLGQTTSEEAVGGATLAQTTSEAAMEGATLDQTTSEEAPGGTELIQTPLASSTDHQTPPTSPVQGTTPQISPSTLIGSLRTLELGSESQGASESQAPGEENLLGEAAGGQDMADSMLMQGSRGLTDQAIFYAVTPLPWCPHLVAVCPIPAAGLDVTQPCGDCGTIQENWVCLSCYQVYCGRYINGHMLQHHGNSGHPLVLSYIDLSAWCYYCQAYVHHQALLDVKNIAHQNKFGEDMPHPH
The note with it: at 10 µM.
In the case of `Cc1ccc([C@@H]2O[C@H](CO)[C@@H](O)[C@H](O)[C@H]2O)cc1Cc1ccc(-c2ccc(F)cc2)s1`, the inhibition turned out to be -5.59%.

For the compound `O=C(c1ccccc1)c1ccc2n1CCC2C(=O)O` (stereo not drawn), the inhibition turned out to be 66.7%.

On to `COc1cc(C(=O)NCc2ccc(OCCN(C)C)cc2)cc(OC)c1OC`, for which the inhibition amounted to 6.33%.

As for `CC[C@H]1OC(=O)[C@@](C)(F)C(=O)[C@H](C)[C@@H](O[C@@H]2O[C@H](C)C[C@H](N(C)C)[C@H]2O)[C@](C)(OC)C[C@@H](C)C(=O)[C@H](C)[C@H]2N(CCCCn3cc(-c4cccc(N)c4)nn3)C(=O)O[C@]12C`, the inhibition came out at 17.2%.

Turning to `Oc1cc(O)cc(O)c1`, the inhibition is 18.2%.

`COc1ccccc1OCC(O)CO` (stereo not drawn): the inhibition is -8.39%.

With `Cc1c(F)cc(C(=O)NC2CC2)cc1-c1ccc(C(=O)NCC(C)(C)C)cn1`, the inhibition is -6.14%.

For `N#CN=C(NCCCCCCOc1ccc(Cl)cc1)Nc1ccncc1`, the inhibition turned out to be -6.3%.

With `CC(C)[C@H]1c2ccc(F)cc2CC[C@@]1(CCN(C)CCCc1nc2ccccc2[nH]1)OC(=O)C1CC1`, the inhibition is 15.1%.

`CCO/N=C(/C(=O)NC1C(=O)N2C(C(=O)O)=C(Sc3nc(-c4cc[n+](C)cc4)cs3)CS[C@H]12)c1nsc(NP(=O)(O)O)n1` (stereo partly drawn): the inhibition is 20.6%.

As to `Cn1ccc2cc(NC(=O)Nc3cccnc3)ccc21`, the inhibition was 88.1%.

Consider `CCc1cc(-c2[nH]nc(C)c2-c2ccc3c(c2)OCCO3)c(O)cc1O`, for which the inhibition was determined as 8.29%.

For `C[C@]1(O)C[C@@H](c2nc(-c3ccc4ccc(-c5ccccc5)nc4c3)c3c(N)nccn32)C1`, the inhibition is 29.4%.

On to `Cc1cc(SCc2sc(-c3ccc(C(F)(F)F)cc3)nc2C)ccc1OCC(=O)O`, for which the inhibition worked out at 46.6%.

With `CCCn1c(=O)c2nc(-c3ccccc3)[nH]c2n(CCC)c1=O`, the inhibition came to -5.2%.

Consider `CCc1[nH]c(=O)[nH]c1C(=O)c1ccncc1`, for which the inhibition was -6.73%.

Regarding `CCOC(=O)[C@H](CCc1ccccc1)N[C@@H](C)C(=O)N1[C@H](C(=O)O)C[C@H]2CCCC[C@@H]21`, the inhibition is 3.93%.

On to `CC(C)NC(=O)COc1cccc(-c2nc(Nc3ccc4[nH]ncc4c3)c3ccccc3n2)c1`, for which the inhibition is 4.77%.

As for `COc1cc(NS(C)(=O)=O)ccc1Nc1c2ccccc2nc2ccccc12`, the inhibition came out at 76.6%.

For the compound `CN1CCCN=C1COC(=O)C(O)(c1ccccc1)C1CCCCC1` (stereo not drawn), the inhibition was -6.61%.

For the compound `COc1ccccc1Oc1c(NS(=O)(=O)c2ccc(C(C)(C)C)cc2)nc(-c2ncccn2)nc1OCCO`, the inhibition was 22.5%.

For the compound `N#Cc1cc(CN2CCC(Nc3ncnc4sc(Cl)cc34)CC2)ccc1F`, the inhibition was 6.29%.

`Nc1cc(Cl)c(N=C2NCCN2)c(Cl)c1`: the inhibition was 15.3%.

Take `O=C1[C@H]2CCCC[C@H]2C(=O)N1CCCCN1CCN(c2nsc3ccccc23)CC1`: the inhibition was 9.58%.

Take `CC1CS(=O)(=O)CCN1/N=C/c1ccc([N+](=O)[O-])o1` (stereo not drawn): the inhibition was -9.63%.

As to `CC(=O)SCC(Cc1ccccc1)C(=O)NCC(=O)OCc1ccccc1` (stereo not drawn), the inhibition is 3.61%.

On to `CCOc1ccccc1C(N)=O`, for which the inhibition is 18.7%.

As to `CC(C)c1ccc2oc3nc(N)c(C(=O)O)cc3c(=O)c2c1`, the inhibition worked out at 98.2%.

With `CCCCCCCCCCCCCC(=O)OC(C)C`, the inhibition turned out to be 30.5%.

As to `COc1cccc([C@@H](C)NCCCc2ccccc2Cl)c1`, the inhibition was 2.6%.

Turning to `O=C1N=C(NCc2cccs2)S/C1=C\c1ccc2ncccc2c1`, the inhibition came out at 68.2%.

On to `CCCC(=O)OCOC(=O)C1=C(C)NC(C)=C(C(=O)OC)C1c1cccc(Cl)c1Cl` (stereo not drawn), for which the inhibition came out at 44.1%.

As for `Cc1cnc(-c2ccccc2C(C)C)nc1NCc1ccc(-n2ccnn2)cc1`, the inhibition was 23.1%.

In the case of `O=c1c(-c2ccc(O)cc2)coc2cc(O)cc(O)c12`, the inhibition is 112%.

As for `COc1cc(C)c2c(Oc3cccc(C(F)(F)F)c3)c(OC)cc(NC(C)CCCN)c2n1` (stereo not drawn), the inhibition turned out to be 19.9%.

Take `Cn1cc(C2=C(c3cn(CCCSC(=N)N)c4ccccc34)C(=O)NC2=O)c2ccccc21`: the inhibition was determined as -2.47%.

On to `O=C(c1ccc(F)cc1)C1CCN(CCn2c(=S)[nH]c3ccccc3c2=O)CC1`, for which the inhibition is 13.2%.

With `COc1ccccc1CC(=N)N1C[C@@H]2C(=O)CCC(c3ccccc3)(c3ccccc3)[C@@H]2C1`, the inhibition is 5.85%.

Regarding `CN(C)CCCN1c2ccccc2Sc2ccc(C(F)(F)F)cc21`, the inhibition was 89.2%.

Turning to `Nc1nc2c(ccc3ccccc32)s1`, the inhibition was 67.3%.

As to `O=C(NCc1ccccn1)Nc1nnc(-c2ccco2)o1`, the inhibition was 1.12%.

For the compound `CC(C)Oc1ccc2c(=O)c3cc(C(=O)O)ccc3oc2c1`, the inhibition turned out to be 87.4%.

Take `Cc1c(C(=O)NC2CCCCC2)sc2nc3ccc(N)cc3n12`: the inhibition came to 49.8%.

For the compound `N#Cc1ccncn1`, the inhibition stood at 5.74%.

With `COc1cc2c(cc1-c1c(C)noc1C)ncc1[nH]c(=O)n([C@H](C)c3ccccn3)c12`, the inhibition is 12.8%.

As to `C[C@@H]1O[C@@H](Oc2c(-c3cc(O)c(O)c(O)c3)oc3cc(O)cc(O)c3c2=O)[C@H](O)[C@H](O)[C@H]1O`, the inhibition amounted to -6.79%.

`CCCCc1nc(Cl)c(C(=O)O)n1Cc1ccc(-c2ccccc2-c2nn[nH]n2)cc1`: the inhibition is 6.5%.

As to `O=C(NO)c1ccc(O)c(O)c1`, the inhibition was 87.6%.

In the case of `CN1CC(=O)N=C1NC(=O)Nc1cccc(Cl)c1`, the inhibition is 89.3%.

For `CCOC(=O)c1cc(C#N)c(N2CCC(C(=O)NS(=O)(=O)Cc3ccccc3)CC2)nc1C`, the inhibition came to 21.9%.

With `COC(=O)[C@H](NC(=O)c1cc(-c2ccccc2)nc2ccccc12)c1ccccc1`, the inhibition was 30.8%.

Take `Nc1ncnc2nc(-c3ccc(N4CCOCC4)nc3)cc(-c3cccc(Br)c3)c12`: the inhibition was 19.8%.

In the case of `CCCc1ncc(C[n+]2ccccc2C)c(N)n1`, the inhibition stood at -5.17%.

Take `CC(C)C[C@H](NC(=O)CNC(=O)[C@H](Cc1ccc(O)cc1)NC(=O)[C@H](CO)NC(=O)[C@H](Cc1c[nH]c2ccccc12)NC(=O)[C@H](Cc1cnc[nH]1)NC(=O)[C@@H]1CCC(=O)N1)C(=O)N[C@@H](CCCNC(=N)N)C(=O)N1CCC[C@H]1C(=O)NCC(N)=O`: the inhibition was 18.4%.

As to `COc1ccc(CNC(=O)c2sc3nc(C)cc(C)c3c2N)cc1`, the inhibition was 2.68%.

Take `O=C(Cc1ccc(-c2ccc(OCCN3CCOCC3)cc2)cn1)NCc1ccccc1`: the inhibition is 9.75%.

Regarding `COc1ccc(-c2nc(N3CCOCC3)c3sc(CN(C)c4ncc(C(=O)NO)cn4)cc3n2)cn1`, the inhibition amounted to 98%.

Take `O=C(COc1ccc(C(=O)c2ccccc2)cc1)NC1CCN(Cc2ccccc2)CC1`: the inhibition is -4.58%.

Take `COc1cc2c(=O)c(-c3ccc(O)cc3)coc2cc1O`: the inhibition was 98.7%.

Turning to `CCC(c1ccccc1)c1c(O)c2ccccc2oc1=O` (stereo not drawn), the inhibition is 16.2%.

For the compound `COc1c(OCCCN2CCOCC2)ccc2c1N=C(NC(=O)c1cnc(N)nc1)N1CCN=C21`, the inhibition is 8.29%.

Consider `Cc1cccc(Nc2cc(Cl)nc(SCC(=O)O)n2)c1C`, for which the inhibition amounted to 9.22%.

For the compound `COc1ccccc1N1CCN(CCCCN2C(=O)c3ccccc3C2=O)CC1`, the inhibition amounted to 0.28%.

As usually defined, the inhibition is the relative decrease from the control value, in per cent.
